The record followed here is PubChem BioAssay (NCATS).

The nature of assay [1]: Cell Viability - Jurkat (AID 426;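 active = dose-dependent loss of cell ATP signal giving a full or clear fitted curve, ranked by lower potency value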;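 note: potency is the fitted concentration of half-maximal effect; cells exposed to compound for 40 hours at 37 °C before ATP read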). Particulars: qHTS. Summed up:
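Seed 5000 Jurkat E6-1 cells/well; add compound; incubate 40 hr at 37 °C; add CellTiter-Glo; wait 20 min at room temperature; read luminescence. Fit concentration-response with Hill equation for AC50.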
In general terms: In qHTS, concentration-response curves come from the screen itself.

Assay [2] in a line: Cell Viability - NIH 3T3 (AID 541).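 Note: cells exposed to compound for 40 hours; plate controls were DMSO alone for no effect and tamoxifen positive control for full effect; nearly all actives have a fitted effect of over 25% in size.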 The settings on record: NIH 3T3 cell viability, qHTS; activity change, negative = cytotoxicity: at 92.2 µM (top of the series). The essentials:
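AC50 values reflect concentration-dependent loss of intracellular ATP in NIH 3T3 cells after 40 hr treatment in complete culture medium, quantified by luciferase-based luminescence.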

A short description of assay [3]: Cellular Toxicity (caspase-3) SK-N-SH (AID 661).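 Note: 0% = DMSO basal and 100% = 10 µM staurosporine.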 The settings on record: SK-N-SH caspase-3 activation, qHTS, DMSO as zero, staurosporine as full; series mostly up to 91.7 µM. Summed up: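 Caspase 3/7 activation is measured as a luminescence increase from aminoluciferin released by substrate cleavage in SK-N-SH cells after 16 hr compound treatment; values are AC50 from concentration-response curves.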

Assay [4] deals with Cytochrome P450 3A4 (Homo sapiens) (UniProt P08684). Put plainly: qHTS Assay for Inhibitors and Substrates of Cytochrome P450 3A4 (AID 884). Note: nearly all actives have a fitted effect of over 50% in size. Note: potency is the fitted concentration of half-maximal effect. Particulars: recombinant CYP3A4, Luciferin-PPXE luminescence; series mostly up to 57.1 µM. The essentials: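 20 nM human CYP3A4 with 25 uM Luciferin-PPXE (at KM) in 200 mM KPO4, preincubated 10 min with compound; NADPH regeneration started a 60 min RT reaction. Luciferin detected by luminescence, normalized to 57 uM ketoconazole as full inhibition.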

Assay [5] is described as follows: MultiTox-Fluor Cytotoxicity Assay - LYMP1-002 - Dead Cells (AID 960).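 Note: 0% = DMSO and 100% = tetraoctylammonium bromide; nearly all actives have a fitted effect of over 60% in size.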 The settings on record: LYMP1-002 lymphoblastoid cells, dead-cell protease fluorescence; series mostly up to 46.1 µM. Summed up:
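Acute cytotoxicity in a human lymphoblastoid line is scored as rising dead-cell protease signal after 16 hr exposure at 37 C, measured fluorometrically (485/520).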

A short description of assay [6]: Cell Viability - LYMP1-003 - Assay at 24 hr (AID 963).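 Note: plate controls were DMSO only for no effect and tetraoctylammonium bromide positive control for full effect.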 Particulars: LYMP1-003 lymphoblastoid cell viability; series mostly up to 92.2 µM. The essentials:
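Acute toxicity in LYMP1-003 lymphoblastoid cells: 24 hr compound treatment at 37 C, ATP measured with CellTiter-Glo after 30 min at room temperature. AC50 derived by fitting the Hill equation to qHTS titrations.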

Assay [7] can be described thus: Cell Viability - LYMP2-013 (AID 970).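 Note: cells exposed to compound for 24 h at 37 °C; 0% = DMSO only and full inhibition = tetraoctylammonium bromide control; nearly all actives have a fitted effect of over 55% in size.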 Particulars: LYMP2-013 lymphoblastoid cells viability; series mostly up to 92.2 µM. The essentials: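 Acute toxicity was measured in human lymphoblastoid cells (2500/well) exposed to compound titrations for 24 hr, with ATP luminescence (CellTiter-Glo) as read-out and AC50 fitted by Hill equation.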
For assay [8], the target named is Peroxisome proliferator-activated receptor gamma (Homo sapiens) (UniProt P37231). Put plainly: qHTS assay for small molecule agonists of peroxisome proliferator-activated receptor gamma signaling (AID 588536; active = well fitted curve in the direction sought with a large enough effect in the signal ratio, with a control signal flat, not every such curve was filed as active; the % refers to the signal ratio;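 note: 0% = DMSO basal wells and 100% = rosiglitazone at 2 µM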). The settings on record: HEK293 PPARg-UAS-bla, beta-lactamase ratio, 16 h, percent of rosiglitazone response, DMSO as zero; series mostly up to 76.7 µM. The essentials: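 GeneBLAzer PPAR-gamma-UAS-bla HEK293 cells in 1% charcoal/dextran-treated FBS medium were treated 16 h at 37 C with compounds. Beta-lactamase activity was read by CCF4 ratio (460/530 nm). Response was normalized to 2 uM rosiglitazone (100%) and DMSO, then Hill-fitted for EC50 and efficacy.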

The target of assay [9] is Vitamin D3 receptor (Homo sapiens) (UniProt P11473). Put plainly: qHTS assay for small molecule antagonists of vitamin D receptor signaling (AID 588541; calls by dose curve;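 note: receptor activated by calcitriol during compound treatment; % is set by controls: 0 for no effect and ±100 for the full control effect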). The settings on record: HEK293T VDR-UAS-bla, beta-lactamase ratio, antagonist mode; series mostly up to 76.7 µM. Summed up: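 Antagonist-mode beta-lactamase reporter assay: HEK293T VDR-UAS-bla cells were exposed to titrated compound alongside 1-alpha,25-dihydroxyvitamin D3 at 3 nM final for 16 h. Values were normalized to the 50 nM agonist control and DMSO basal, with IC50 and efficacy from Hill equation fits.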

For assay [10] the target is unchanged. Put plainly: qHTS assay for small molecule agonists of vitamin D receptor signaling (AID 588543; calls by dose curve;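 note: 0% = DMSO basal and 100% = reference agonist control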). Particulars: HEK293T VDR-UAS-bla, beta-lactamase ratio, 16 h; series mostly up to 76.8 µM. Summed up: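 Reporter cells (HEK293T, VDR-UAS-bla) were seeded in medium with 2% charcoal-stripped serum and incubated 5 h, then compounds in concentration series were added for 16 h at 37 °C. Stimulation was scaled between DMSO basal and 50 nM 1α,25-dihydroxyvitamin D3.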

Assay [11] deals with Thyroid hormone receptor beta (Homo sapiens) (UniProt P10828). Put plainly: qHTS assay for small molecule agonists of thyroid hormone receptor beta signaling (AID 588545; calls by dose curve;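 note: 0% = DMSO only and 100% = 10 nM T3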). The settings on record: TR-UAS-bla GripTite HEK 293, beta-lactamase ratio, agonist mode, 18 h; series mostly up to 76.7 µM. The essentials: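 TR-UAS-bla-GripTite HEK 293 cells in medium with 2% charcoal/dextran FBS, 0.1 mM NEAA and 1 mM sodium pyruvate were treated with titrated compounds for 18 hrs at 37 C. Beta-lactamase reporter was read with CCF4 dye (ex 405, em 460/530 nm); EC50 from Hill fits.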

Assay [12] has as its target Voltage-gated inwardly rectifying potassium channel KCNH2 (Homo sapiens) (UniProt Q12809). Briefly: qHTS Assay for Small Molecule Inhibitors of the Human hERG Channel Activity (AID 588834).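 Note: lower thallium flux fluorescence means stronger hERG block; nearly all actives have a fitted effect of over 50% in size.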 Note: potency is the fitted concentration of half-maximal effect. The settings on record: U2OS BacMam hERG, FluxOR thallium flux fluorescence; series mostly up to 92.2 µM. The essentials: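 hERG-BacMam U2OS, 2000 cells/well; 0.7X FluxOR loading 1 hr RT dark; cpd ~10 min 37 °C; stim buffer; FDSS fluorescence 2 min @ 1 s; AC50 Hill fit.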

Assay [13] is described as follows: qHTS assay for small molecule agonists of the antioxidant response element (ARE) signaling pathway (AID 651741; active = well fitted activation curve with a large enough effect in the signal ratio; the % refers to the signal ratio; note: potency is the fitted concentration of half-maximal effect; for activation: % of control where 0% means no effect). Particulars: HepG2 ARE-bla reporter, beta-lactamase FRET ratio, 16 h; series mostly up to 96 µM. Summed up:
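Seeding 2,000 ARE-bla HepG2 cells per well preceded a 5 h incubation at 37 C/5% CO2 and a 16 h compound exposure at 37 C. Beta-lactamase reporter activity was then quantified by fluorescence after 2 h with LiveBLAzer B/G FRET substrate.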

Assay [14] is described as follows: qHTS assay for small molecule activators of the p53 signaling pathway (AID 651743; active = well fitted activation curve with a large enough effect in the signal ratio, not every such curve was filed as active; the % refers to the signal ratio; note: % of control where 0% means no effect). The settings on record: HCT-116 p53RE-bla, beta-lactamase FRET ratio, 16 h; activation: stronger effect = higher value. Summed up:
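Screen for p53 pathway agonists uses stably transfected p53RE-bla HCT-116 cells, 4,000 per well, treated 16 h at 37 C with compounds in DMSO.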

A short description of assay [15]: qHTS assay for small molecule disruptors of the mitochondrial membrane potential - 1 hr assay (AID 651754; calls by dose curve; note: % is set by controls: 0 for no effect and ±100 for the full control effect; nearly all actives have a fitted effect of over 35% in size). Particulars: series mostly up to 92.2 µM. Summed up:
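Steps: seed HepG2 cells and let attach overnight; pin-transfer compound or vehicle; incubate 1 hr at 37C; add Mito-MPS dye for 30 min; read two-channel fluorescence for monomer and aggregate forms.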

Assay [16] is described as follows: qHTS assay for small molecule activators of the human pregnane X receptor (PXR) signaling pathway (AID 720659; call rule not given here; note: 0% is about no effect). Particulars: DPX-2 HepG2 CYP3A4-luciferase, 24 h; series mostly up to 92.3 µM.
The target of assay [17] is Tumor necrosis factor (Homo sapiens) (UniProt P01375). Put plainly: qHTS assay to identify small molecules that stimulate Tumor Necrosis Factor-alpha (TNF-alpha) secretion (AID 651757; active = well fitted curve in the direction sought with a large enough effect in the signal ratio; the % refers to the signal ratio; note: potency is the fitted concentration of half-maximal effect). The settings on record: Human cells, HTRF 665/615 ratio; series mostly up to 92.2 µM. The essentials: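 Secreted TNF-alpha from compound-treated THP-1 cells (17 hrs, 37 C) was quantified with a homogeneous time-resolved fluorescence antibody assay.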

Assay [18] addresses Nuclear receptor ROR-gamma (Homo sapiens) (UniProt P51449). Briefly: qHTS assay for small molecule antagonists of the retinoid-related orphan receptor gamma (ROR-gamma) signaling pathway (AID 651802).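 Note: CHO cells with doxycycline-induced ROR-gamma expression; luciferase reporter luminescence driven by ROR response element; % is set by controls: 0 for no effect and ±100 for the full control effect; nearly all actives have a fitted effect of over 60% in size.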 Particulars: ROR-gamma antagonist cell reporter assay; series mostly up to 92.2 µM. Summed up:
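Antagonism is scored as a fall in luminescence from a RORE-luciferase reporter in CHO cells expressing ROR under a TET-inducible promoter, measured 16hr after doxycycline induction in the presence of compound.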

Assay [19] is described as follows: qHTS assay for small molecule antagonists of peroxisome proliferator-activated receptor delta signaling (AID 588535; active = well fitted inhibition curve with a large enough effect in the signal ratio, with a control signal flat, not every such curve was filed as active; the % refers to the signal ratio;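 for max response: cells co-treated with a PPAR-delta agonist as stimulator during compound exposure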). Particulars: HEK293T PPARd-UAS-bla, beta-lactamase FRET ratio, 18 h; 460 nm channel. The essentials:
(§1)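 Cell-based beta-lactamase assay in antagonist mode: 4000 HEK293T PPAR-delta-UAS-bla cells per well, 5 hr preincubation then 18 hr compound incubation at 37 C. IC50 obtained by Hill equation fitting.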

Assay [20] has as its target Peroxisome proliferator-activated receptor delta (Homo sapiens) (UniProt Q03181). Described as above. The settings on record: HEK293T PPARd-UAS-bla, beta-lactamase FRET ratio, 18 h; series mostly up to 76.7 µM. The essentials: as §1

Molecules are shown by their SMILES. Where “and” joins values, the source holds several entries; their conditions need not be identical. Equal values may be shown once. Results filed as inconclusive are left out. Calls of active or inactive are those of the source. Unless noted, calls come from the whole dose curve; as a rule, active = well fitted curve in the direction sought with a large enough effect; inconclusive = small, poorly fitted or top-dose-only effect, or another doubt; inactive = no such curve, though single readings can be large; an effect the other way counts as inactive or inconclusive. Bounds are passed on as bounds.

Tumor necrosis factor (Homo sapiens), sequence (P01375 whole entry, looked up): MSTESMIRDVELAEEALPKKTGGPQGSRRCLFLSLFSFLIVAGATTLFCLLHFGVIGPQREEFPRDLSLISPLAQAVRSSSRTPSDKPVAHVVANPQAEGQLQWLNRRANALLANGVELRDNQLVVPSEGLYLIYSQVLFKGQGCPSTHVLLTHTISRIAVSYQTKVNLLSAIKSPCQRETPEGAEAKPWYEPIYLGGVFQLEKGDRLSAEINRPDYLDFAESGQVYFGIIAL
Nuclear receptor ROR-gamma (Homo sapiens), sequence (P51449 whole entry, looked up): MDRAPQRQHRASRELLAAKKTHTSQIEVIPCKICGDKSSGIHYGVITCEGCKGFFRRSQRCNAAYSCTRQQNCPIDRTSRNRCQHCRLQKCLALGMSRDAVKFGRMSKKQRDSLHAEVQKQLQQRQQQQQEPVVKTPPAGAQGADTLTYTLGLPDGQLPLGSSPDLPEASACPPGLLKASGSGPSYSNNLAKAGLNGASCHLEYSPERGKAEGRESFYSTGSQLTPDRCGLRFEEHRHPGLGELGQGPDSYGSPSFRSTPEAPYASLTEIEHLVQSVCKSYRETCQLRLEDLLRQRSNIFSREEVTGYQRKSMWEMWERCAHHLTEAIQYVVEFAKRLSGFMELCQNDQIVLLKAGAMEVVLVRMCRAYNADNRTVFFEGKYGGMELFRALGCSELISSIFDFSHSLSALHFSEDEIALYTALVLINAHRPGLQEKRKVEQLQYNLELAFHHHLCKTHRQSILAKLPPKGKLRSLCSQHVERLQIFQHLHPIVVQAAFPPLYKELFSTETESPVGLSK
Cytochrome P450 3A4 (Homo sapiens), sequence (P08684 whole entry, looked up): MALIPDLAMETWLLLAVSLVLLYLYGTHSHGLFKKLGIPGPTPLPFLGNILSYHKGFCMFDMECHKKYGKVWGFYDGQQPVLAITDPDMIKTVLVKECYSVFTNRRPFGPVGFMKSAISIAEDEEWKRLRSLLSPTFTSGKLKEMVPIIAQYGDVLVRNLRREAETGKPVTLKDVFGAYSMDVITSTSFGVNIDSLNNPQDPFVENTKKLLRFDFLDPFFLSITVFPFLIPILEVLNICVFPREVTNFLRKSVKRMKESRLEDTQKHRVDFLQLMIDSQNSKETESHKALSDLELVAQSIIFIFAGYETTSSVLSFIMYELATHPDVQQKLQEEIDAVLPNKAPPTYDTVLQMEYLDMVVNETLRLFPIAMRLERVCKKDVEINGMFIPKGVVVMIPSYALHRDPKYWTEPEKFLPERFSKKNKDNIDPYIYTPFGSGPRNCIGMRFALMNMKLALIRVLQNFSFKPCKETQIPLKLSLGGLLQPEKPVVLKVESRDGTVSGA
Thyroid hormone receptor beta (Homo sapiens), sequence (P10828 whole entry, looked up): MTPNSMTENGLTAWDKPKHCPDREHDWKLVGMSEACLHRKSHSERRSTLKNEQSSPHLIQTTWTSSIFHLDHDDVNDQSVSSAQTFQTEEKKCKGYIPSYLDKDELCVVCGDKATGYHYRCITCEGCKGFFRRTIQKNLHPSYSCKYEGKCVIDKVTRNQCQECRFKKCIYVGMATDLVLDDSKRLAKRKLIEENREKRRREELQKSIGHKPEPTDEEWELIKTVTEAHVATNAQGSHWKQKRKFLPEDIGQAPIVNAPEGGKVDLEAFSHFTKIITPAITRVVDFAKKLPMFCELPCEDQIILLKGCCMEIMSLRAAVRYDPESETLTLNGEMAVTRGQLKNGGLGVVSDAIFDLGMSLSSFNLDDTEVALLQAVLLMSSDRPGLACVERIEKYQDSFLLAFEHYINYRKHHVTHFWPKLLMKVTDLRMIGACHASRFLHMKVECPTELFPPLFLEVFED
Peroxisome proliferator-activated receptor gamma (Homo sapiens), sequence (P37231 whole entry, looked up): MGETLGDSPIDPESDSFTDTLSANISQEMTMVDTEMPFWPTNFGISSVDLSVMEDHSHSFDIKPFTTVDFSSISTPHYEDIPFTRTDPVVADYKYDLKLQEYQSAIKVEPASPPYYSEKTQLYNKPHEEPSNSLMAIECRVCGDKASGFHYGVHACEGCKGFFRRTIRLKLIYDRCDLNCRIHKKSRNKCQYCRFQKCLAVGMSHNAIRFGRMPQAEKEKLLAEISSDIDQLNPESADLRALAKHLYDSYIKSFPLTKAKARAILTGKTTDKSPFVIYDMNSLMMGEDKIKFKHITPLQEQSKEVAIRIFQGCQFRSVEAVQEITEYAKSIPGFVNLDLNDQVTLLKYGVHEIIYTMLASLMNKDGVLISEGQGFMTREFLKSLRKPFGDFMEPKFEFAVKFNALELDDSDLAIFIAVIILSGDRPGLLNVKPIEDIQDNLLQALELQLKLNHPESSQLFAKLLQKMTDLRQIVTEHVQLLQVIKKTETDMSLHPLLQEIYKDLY
Vitamin D3 receptor (Homo sapiens), sequence (P11473 whole entry, looked up): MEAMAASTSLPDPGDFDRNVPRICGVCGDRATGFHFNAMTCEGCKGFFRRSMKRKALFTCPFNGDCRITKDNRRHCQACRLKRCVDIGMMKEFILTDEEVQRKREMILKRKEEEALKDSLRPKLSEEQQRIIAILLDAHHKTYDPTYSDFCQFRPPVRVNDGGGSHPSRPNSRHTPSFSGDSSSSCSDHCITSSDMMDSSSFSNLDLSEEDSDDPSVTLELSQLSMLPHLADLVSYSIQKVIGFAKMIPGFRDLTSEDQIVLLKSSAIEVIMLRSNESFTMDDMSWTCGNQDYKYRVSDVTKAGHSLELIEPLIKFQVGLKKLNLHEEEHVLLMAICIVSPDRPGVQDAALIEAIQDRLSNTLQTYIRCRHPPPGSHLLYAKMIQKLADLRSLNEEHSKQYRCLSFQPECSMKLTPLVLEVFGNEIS
Voltage-gated inwardly rectifying potassium channel KCNH2 (Homo sapiens), sequence (Q12809 whole entry, looked up): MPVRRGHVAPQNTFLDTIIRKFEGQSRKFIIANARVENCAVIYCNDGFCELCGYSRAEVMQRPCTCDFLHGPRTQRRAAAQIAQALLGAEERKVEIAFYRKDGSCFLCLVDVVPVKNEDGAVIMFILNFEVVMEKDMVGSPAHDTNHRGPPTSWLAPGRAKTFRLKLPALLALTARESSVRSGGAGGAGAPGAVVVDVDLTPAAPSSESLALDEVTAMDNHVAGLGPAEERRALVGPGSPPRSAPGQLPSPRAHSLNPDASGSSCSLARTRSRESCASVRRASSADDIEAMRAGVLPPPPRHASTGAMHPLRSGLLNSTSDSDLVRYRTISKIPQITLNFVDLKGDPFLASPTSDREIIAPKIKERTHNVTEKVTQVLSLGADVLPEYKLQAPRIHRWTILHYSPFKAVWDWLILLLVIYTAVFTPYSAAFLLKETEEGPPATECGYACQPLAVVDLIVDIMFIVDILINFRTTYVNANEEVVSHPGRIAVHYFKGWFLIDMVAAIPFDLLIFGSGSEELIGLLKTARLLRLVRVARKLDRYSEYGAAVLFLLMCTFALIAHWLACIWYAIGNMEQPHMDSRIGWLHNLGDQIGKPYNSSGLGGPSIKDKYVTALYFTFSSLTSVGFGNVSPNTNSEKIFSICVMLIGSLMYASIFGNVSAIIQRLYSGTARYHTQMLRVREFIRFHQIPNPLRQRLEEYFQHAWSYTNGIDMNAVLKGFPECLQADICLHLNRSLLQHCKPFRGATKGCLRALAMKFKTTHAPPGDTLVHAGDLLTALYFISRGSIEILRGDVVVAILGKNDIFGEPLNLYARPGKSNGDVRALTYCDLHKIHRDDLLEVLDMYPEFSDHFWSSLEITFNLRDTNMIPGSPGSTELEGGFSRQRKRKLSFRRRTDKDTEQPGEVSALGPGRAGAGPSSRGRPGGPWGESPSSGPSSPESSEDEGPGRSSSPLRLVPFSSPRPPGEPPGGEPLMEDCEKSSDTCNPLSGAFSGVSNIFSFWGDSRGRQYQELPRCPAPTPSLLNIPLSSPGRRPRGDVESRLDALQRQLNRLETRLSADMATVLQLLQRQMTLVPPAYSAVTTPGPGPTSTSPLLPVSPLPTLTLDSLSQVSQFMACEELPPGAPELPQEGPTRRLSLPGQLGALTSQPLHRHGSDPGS
Peroxisome proliferator-activated receptor delta (Homo sapiens), sequence (Q03181 whole entry, looked up): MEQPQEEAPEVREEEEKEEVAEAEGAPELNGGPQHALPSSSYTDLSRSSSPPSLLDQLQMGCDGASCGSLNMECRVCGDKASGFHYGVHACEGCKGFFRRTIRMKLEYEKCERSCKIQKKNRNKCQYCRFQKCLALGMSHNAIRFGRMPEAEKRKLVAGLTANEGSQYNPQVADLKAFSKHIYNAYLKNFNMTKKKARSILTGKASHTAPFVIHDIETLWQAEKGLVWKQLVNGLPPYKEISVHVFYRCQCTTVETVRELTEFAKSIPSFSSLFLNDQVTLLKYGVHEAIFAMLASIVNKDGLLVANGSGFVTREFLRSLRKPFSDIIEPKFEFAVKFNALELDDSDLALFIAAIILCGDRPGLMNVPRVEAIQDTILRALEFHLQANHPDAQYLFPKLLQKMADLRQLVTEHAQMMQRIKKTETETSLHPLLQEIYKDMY

On to `Nc1cc(C(=O)O)c(O)c(S(=O)(=O)O)c1`, for which, in assay [1], the Potency is > 92 µM (inactive). The activity change, negative = cytotoxicity in assay [2] is -24.6% (inactive). Also, the outcome in assay [3], in assay [8] and in [16] was inactive. For the same compound, the Potency entry in assay [4], in assay [5], in assay [6], in assay [7], in assay [9] and in [10] was “inactive” each time. Further, the Potency result in assay [11], in assay [12], in assay [13] and in [15] was “inactive” each time. The activation in [14] is -4.77% (inactive).
In the case of `Brc1ccc(-c2ccccc2)cc1`, in [1], the Potency was > 92 µM (inactive). Further, the activity change, negative = cytotoxicity in assay [2] was -9.21% (inactive). Also, the Potency entry in assay [4], in assay [5], in assay [6], in assay [7], in assay [9] and in [10] was “inactive” throughout. In addition, the Potency entry in assay [11], in [13], in [17] and in assay [18] was “inactive” each time. The activation in [14] was -2.65% (inactive). For the same compound, in [16], the compound was called inactive.
As to `OCC(CO)(CBr)CBr`, in assay [1], the Potency is > 92 µM (inactive). The result in assay [3], in assay [20], in [8] and in [16] was inactive. In addition, the Potency result in [4], in [5], in assay [6], in assay [11], in assay [12] and in [13] was “inactive” throughout. In addition, the Potency entry in assay [15], in [17] and in assay [18] was “inactive” throughout. The max response in assay [19] was 0.13% and -4.24%.
As for `CCOC(=O)C1OC1c1ccccc1` (configuration not stated), in assay [1], the Potency was > 92 µM (inactive). The outcome in assay [3], in assay [20], in assay [8] and in [16] was inactive. The Potency result in [4], in assay [5], in [7], in assay [9], in assay [10] and in assay [11] was “inactive” in each case. The Potency result in [15], in assay [17] and in assay [18] was “inactive” in each case. Also, in assay [19], the max response is -6.92%. The activation in assay [14] was 6.05% (inactive).
For the compound `COc1cc(-c2ccc(N=C=O)c(OC)c2)ccc1N=C=O`, the Potency in assay [1] is > 92 µM (inactive); in assay [4], 12.6 µM (active); in assay [13], 2.37 µM (active). Further, the compound was called inactive in [3] and in assay [16]. In addition, the Potency result in [5], in [6], in [7], in [9], in [10] and in [11] was “inactive” throughout. The Potency result in [12] is “inactive”.
Take `CCCCC(CC)COCCCN` (configuration not stated): the Potency in assay [1] is > 92 µM (inactive). The activity change, negative = cytotoxicity in assay [2] was -23.1% (inactive). Also, the Potency result in assay [5], in assay [11], in [12], in assay [13] and in assay [17] was “inactive” throughout. Moreover, the max response in [19] is 8.44%. Further, the outcome in assay [20] and in [16] was inactive. In addition, in [14], the activation is -2.34% (inactive).
With `CC(=O)OCc1ccc2c(c1)OCO2`, the Potency in assay [1] was > 92 µM (inactive). Besides, the Potency entry in [5], in assay [6], in assay [9], in [10], in [11] and in assay [12] was “inactive” throughout. Besides, the Potency entry in assay [13], in assay [15], in assay [17] and in assay [18] was “inactive” in each case. Also, the activation in [14] is -2.61% (inactive). For the same compound, in assay [16], the result was inactive.
For the compound `Cc1cc(=O)oc2cc(O)cc(O)c12`, the Potency in assay [1] is > 92 µM (inactive); in assay [4] it was 6.31 µM (active); in assay [13], 13.3 µM (active); in [17] it was 7.5 µM (active). Further, the result in assay [3], in [8] and in [16] was inactive. Further, the Potency result in assay [5], in assay [7], in assay [9], in [11], in assay [12] and in [18] was “inactive” in each case. In assay [14], the activation was 10.2% (inactive).
In the case of `O=C(OCc1ccccc1)c1ccccc1O`, the Potency is > 92 µM (inactive) in assay [1] and 39.8 µM (active) in assay [12]. For the same compound, the activity change, negative = cytotoxicity in [2] is -9.56% (inactive). The outcome in assay [3], in assay [20] and in assay [16] was inactive. Also, the Potency result in assay [4], in assay [6], in [9], in assay [10], in [11] and in assay [15] was “inactive” throughout. The Potency entry in assay [17] and in assay [18] was “inactive” throughout. Further, the max response in assay [19] is 2.34% and -10.8%. The activation in assay [14] was 1.07% (inactive) and -2.52% (inactive).
